Laboratory results taken from the supplement of paper PMC13172266.
Counter-ions that a name gives are not always drawn.

Legend:
Test in all cases: cell proliferation relative to vehicle (% of vehicle); higher = less growth inhibition
Settings in all cases: 72 h
[1] = tested on: U2932 TK216-resistant clone 2
Method in brief: (§1)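 Parental U2932 cells (ABC-DLBCL) and two clones made resistant to an ETS-targeting agent by almost a year of repeated exposure were treated for 72 h with 348 targeted inhibitors at 500 nM or 50 nM. MTT was then applied for 4 h, the reaction was stopped with 25% SDS, and absorbance was measured on a Cytation 3. Values express proliferation as percent of proliferating cells compared with DMSO vehicle.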

[2] = tested on: U2932 TK216-resistant clone 3
Method in brief: as §1

U2932 parental = tested on: U2932 parental
Method in brief: as §1

Row | Structure (SMILES) | cell proliferation ([1]; 50 nM) | cell proliferation ([1]; 500 nM) | cell proliferation ([2]; 50 nM) | cell proliferation ([2]; 500 nM) | cell proliferation (U2932 parental; 50 nM) | cell proliferation (U2932 parental; 500 nM)
1 | CN1CCN(CCOc2cc(OC3CCOCC3)c3c(Nc4c(Cl)ccc5c4OCO5)ncnc3c2)CC1 [Saracatinib (AZD0530)] | 103 | 97.1 | 99.6 | 101 | 94.1 | 98.9
2 | CN(C)CCOc1ccc(/C(=C(/CCCl)c2ccccc2)c2ccccc2)cc1 [Toremifene Citrate] | 102 | 84.4 | 101 | 75.1 | 101 | 88.8
3 | Cc1[nH]nc2ccc(-c3cncc(OC[C@@H](N)Cc4ccccc4)c3)cc12 | 95.6 | 41.7 | 99.4 | 40.6 | 93.5 | 31.7
4 | COc1cc(Nc2ncc(F)c(Nc3ccc4c(n3)NC(=O)C(C)(C)O4)n2)cc(OC)c1OC | 108 | 97.1 | 103 | 103 | 87.9 | 82.1
5 | CCCCCCCCCCCCCCCCCCOP(=O)([O-])OC1CC[N+](C)(C)CC1 [Perifosine (KRX-0401)] | 98.7 | 93.4 | 113 | 110 | 96.7 | 102
6 | CCNC(=O)c1noc(-c2cc(C(C)C)c(O)cc2O)c1-c1ccc(CN2CCOCC2)cc1 | 4.68 | 4.69 | 21.4 | 21.1 | 3.32 | 3.9
7 | Cc1ccc(Nc2nccc(N(C)c3ccc4c(C)n(C)nc4c3)n2)cc1S(N)(=O)=O [Pazopanib HCl] | 110 | 102 | 101 | 99.6 | 95.2 | 105
8 | OCCn1cc(-c2ccc3c(c2)CC/C3=N\O)c(-c2ccncc2)n1 | 105 | 106 | 97 | 91.9 | 105 | 103
9 | O=C(O)C(=O)O.[NH-][C@@H]1CCCC[C@H]1[NH-].[Pt+2] [Oxaliplatin] | 104 | 99 | 105 | 96.6 | 96.8 | 93.2
10 | CS(=O)(=O)CCNCc1ccc(-c2ccc3ncnc(Nc4ccc(OCc5cccc(F)c5)c(Cl)c4)c3c2)o1 | 101 | 85.9 | 94.2 | 84.4 | 96.6 | 97.3
11 | NC1(c2ccc(-c3nc4ccn5c(=O)[nH]nc5c4cc3-c3ccccc3)cc2)CCC1 | 101 | 70.1 | 97.5 | 74.9 | 96.8 | 68.4
12 | N=C1NC(=O)/C(=C/c2ccc(O)cc2)S1 [Mirin] | 103 | 94.6 | 107 | 102 | 90.9 | 97.3
13 | CO[C@H]1C[C@@H]2CC[C@@H](C)[C@@](O)(O2)C(=O)C(=O)N2CCCC[C@H]2C(=O)O[C@H]([C@H](C)C[C@@H]2CC[C@@H](OCCO)[C@H](OC)C2)CC(=O)[C@H](C)/C=C(\C)[C@@H](O)[C@@H](OC)C(=O)[C@H](C)C[C@H](C)/C=C/C=C/C=C/1C [Everolimus (RAD001)] | 65.8 | 65.5 | 64.2 | 66.5 | 55.5 | 59.1
14 | CC(C)N(CCCNC(=O)Nc1ccc(C(C)(C)C)cc1)C[C@H]1O[C@@H](n2cc(Br)c3c(N)ncnc32)[C@H](O)[C@@H]1O | 108 | 100 | 105 | 96.1 | 96.7 | 100
15 | CC1(C)CNc2cc(NC(=O)c3cccnc3NCc3ccncc3)ccc21 [Motesanib Diphosphate (AMG-706)] | 103 | 97.7 | 104 | 87.8 | 97.4 | 93.9
16 | CN(C)Cc1c(C(=O)NCCOc2ccc(C(=O)NO)cc2)oc2ccccc12 | 99.6 | 40.3 | 91.6 | 47.6 | 81.5 | 32.6
17 | COc1cc(Nc2c(C#N)cnc3cc(OCCCN4CCN(C)CC4)c(OC)cc23)c(Cl)cc1Cl [Bosutinib (SKI-606)] | 106 | 73.1 | 103 | 63.3 | 98.5 | 83.4
18 | NCC(=O)Nc1ccc(-n2nc(C(F)(F)F)cc2-c2ccc3c(ccc4ccccc43)c2)cc1 | 99.6 | 84.6 | 95.3 | 72.8 | 96.2 | 82.4
19 | C[C@@H]1CN(CC(=O)Nc2ccc3c(c2)Cc2cccc(-c4cc(=O)cc(N5CCOCC5)o4)c2S3)C[C@H](C)O1 | 102 | 101 | 103 | 97 | 105 | 111
20 | O=C1CCC(N2C(=O)c3ccccc3C2=O)C(=O)N1 (configuration not stated) [Thalidomide] | 105 | 106 | 104 | 101 | 103 | 101
21 | COc1cc2ncnc(Nc3ccc(O)c(Br)c3)c2cc1OC | 106 | 111 | 96.2 | 105 | 98.3 | 101
22 | COc1cc([C@@H]2c3cc4c(cc3[C@@H](O[C@@H]3O[C@@H]5CO[C@@H](C)O[C@H]5[C@H](O)[C@H]3O)[C@H]3COC(=O)[C@H]23)OCO4)cc(OC)c1O [Etoposide] | 95.7 | 53.8 | 99.3 | 74.9 | 93.3 | 68.8
23 | O=C(Nc1cc(C(F)(F)F)cc(C(F)(F)F)c1)c1cc(Cl)ccc1O | 103 | 104 | 109 | 102 | 102 | 101
24 | Cn1cc(CNCC2CCN(c3ncc(C(=O)NO)cn3)CC2)c2ccccc21 | 8.61 | 5.78 | 11.4 | 10.2 | 4.68 | 0.113

Row | Structure (SMILES) | cell proliferation ([1]; 50 nM) | cell proliferation ([1]; 500 nM) | cell proliferation ([2]; 50 nM) | cell proliferation ([2]; 500 nM) | cell proliferation (U2932 parental; 50 nM) | cell proliferation (U2932 parental; 500 nM)
25 | NC(=O)c1ccc(-c2nc(-c3ccccn3)c(-c3ccc4c(c3)OCO4)[nH]2)cc1 | 115 | 109 | 100 | 102 | 101 | 101
26 | Cc1ccc(NC(=O)c2ccc(CN3CCN(C)CC3)cc2)cc1Nc1nc(-c2cccnc2)cs1 [Masitinib (AB1010)] | 95.6 | 83.5 | 100 | 86.2 | 92.5 | 92.7
27 | N#CC[C@H](C1CCCC1)n1cc(-c2ncnc3[nH]ccc23)cn1 | 100 | 95.4 | 103 | 108 | 96.7 | 96.5
28 | C[S+]([O-])c1ccc(-c2nc(-c3ccc(F)cc3)c(-c3ccncc3)[nH]2)cc1 (configuration not stated) | 109 | 101 | 93.4 | 94.4 | 106 | 101
29 | O=C(O)C(Cc1c[nH]c2ccccc12)N1C(=O)c2ccccc2C1=O (configuration not stated) | 97.2 | 102 | 99.2 | 98 | 100 | 96.1
30 | CC#CC(=O)N1CCC[C@H]1c1nc(-c2ccc(C(=O)Nc3ccccn3)cc2)c2c(N)nccn12 | 70 | 64.8 | 75.8 | 72.9 | 77.4 | 75.6
31 | COc1cc([C@@H]2c3cc4c(cc3[C@@H](O[C@@H]3O[C@@H]5CO[C@@H](c6cccs6)O[C@H]5[C@H](O)[C@H]3O)[C@H]3COC(=O)[C@H]23)OCO4)cc(OC)c1O [Teniposide] | 59 | 8.54 | 83 | 19.8 | 67.7 | 16.8
32 | CN(C)Cc1ccc(S(=O)(=O)n2ccc(/C=C/C(=O)NO)c2)cc1 [Resminostat] | 99.1 | 93.8 | 92 | 90.4 | 93.4 | 84.7
33 | O=C(/C=C/c1ccc(CN(CCO)CCc2c[nH]c3ccccc23)cc1)NO [LAQ824 (Dacinostat)] | 41.2 | 5.42 | 48.6 | 12.4 | 33.6 | 0.789
34 | C[C@H](Nc1ncnc2nc[nH]c12)c1cc2cccc(Cl)c2c(=O)n1-c1ccccc1 | 103 | 92.2 | 95.6 | 94.3 | 106 | 108
35 | C=CC(=O)N1C/C(=C\c2ccc([N+](=O)[O-])cc2)C(=O)/C(=C/c2ccc([N+](=O)[O-])cc2)C1 | 31.4 | -1.71 | 30.7 | -2.43 | 34.3 | 1.03
36 | CS(=O)(=O)c1cccc(CNc2nc(Nc3ccc4c(c3)CCC(=O)N4)ncc2C(F)(F)F)c1 | 110 | 101 | 103 | 98.3 | 90.5 | 82.6
37 | COc1nc(C)cnc1NS(=O)(=O)c1cccnc1-c1ccc(-c2nnco2)cc1 [Zibotentan (ZD4054)] | 95.1 | 104 | 106 | 102 | 97.2 | 95.2
38 | Clc1ccc(C2(c3ccc(-c4cn[nH]c4)cc3)CCNCC2)cc1 | 88.5 | 48.2 | 94.6 | 73.6 | 93 | 75.5
39 | O=C(Cc1ccc(-c2ccc(OCCN3CCOCC3)cc2)cn1)NCc1ccccc1 | 14.1 | 8.36 | 20.3 | 8.01 | 13.9 | 9.55
40 | S=C(NCc1ccc2c(c1)OCO2)N1CCN(c2ncnc3c2oc2ccccc23)CC1 [Amuvatinib (MP-470)] | 102 | 109 | 107 | 104 | 100 | 101
41 | COc1cc(Nc2ncc(F)c(Nc3ccc4c(n3)NC(=O)C(C)(C)O4)n2)cc(OC)c1OC [R406 (free base)] | 98 | 87.2 | 103 | 98.3 | 94.8 | 92.8
42 | O=C(/C=C\n1cnc(-c2cc(C(F)(F)F)cc(C(F)(F)F)c2)n1)NNc1cnccn1 | 87.7 | 36.3 | 58.9 | 57.6 | 82.9 | 44.1
43 | COC(=O)Nc1ccc(-c2nc(N3CCOCC3)c3cnn(C4CCN(C(=O)OC)CC4)c3n2)cc1 | 107 | 55.1 | 101 | 56.4 | 101 | 46.9
44 | c1cc(-c2cnn3cc(-c4ccc(OCCN5CCCCC5)cc4)cnc23)ccn1 [Dorsomorphin 2HCl] | 113 | 98 | 119 | 108 | 110 | 98.3
45 | COc1ccc(C2=N[C@@H](c3ccc(Cl)cc3)[C@@H](c3ccc(Cl)cc3)N2C(=O)N2CCNC(=O)C2)c(OC(C)C)c1 [Nutlin-3] | 106 | 97.3 | 109 | 103 | 99.8 | 99.6
46 | Cc1csc(-c2nnc(Nc3ccc(Oc4ncccc4-c4ccnc(N)n4)cc3)c3ccccc23)c1 | 88 | 99.7 | 80.5 | 78 | 66.9 | 61.8
47 | COc1cc2c(NC3CCN(CC4CCCCC4)CC3)nc(N3CCCN(C(C)C)CC3)nc2cc1OCCCN1CCCCC1 | 95.3 | 105 | 91.4 | 115 | 96.3 | 110
